IEC-6 cytotox = counter-screen for KLF5 inhibitors: cytotoxicity in IEC-6 cells | IEC-6 cytotoxicity, luminescence viability | inhibition, % at 5 µM | 290,000 tested, 0.78% active | AID 1825; in the data active = inhibition above about 22%;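 also: 0% = plate median of test compound wells and 100% = cytotoxic reference compound wells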
SKKanGAS inh = blocks kanamycin growth of S. pyogenes SKKanGAS strain | BacTiter-Glo, 6 h | inhibition, % at 7.5 µM | 300,000 tested, 1.3% active | AID 1662;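 active = mean replicate score, as percent of positive control median, at least 50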;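 also: strain carries kanamycin resistance gene driven by streptokinase promoter and grows in 40 µg/ml kanamycin; loss of luminescence reflects streptokinase promoter inhibition or plain growth inhibition; 0% = median of DMSO wells and 100% = positive control at its reference dose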
KLF5 inh = kruppel-like factor 5 inhibition; 290,000 tested, 0.23% active; AID 1700; DLD-1 KLF5 promoter-luciferase reporter, luminescence; inhibition, % at 5 µM;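 active = inhibition above a per-plate limit of that plate's mean compound inhibition plus 3 SD, cut at about 60% in these data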;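 also: 0% = DMSO wells and 100% = LY294002 at 200 µM; higher means less KLF5 promoter-driven luciferase light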
aSyn 5UTR inh = MLPCN primary screen, SNCA 5' untranslated region. alpha-synuclein 5'UTR reporter, inhibitor activity. inhibition, % (tested at 7.5 µM). 300,000 tested, 0.82% active; in the data active = inhibition above about 60%;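 also: H4 neuroglioblastoma cells stably carrying SNCA 5'UTR luciferase fusion; 0% = DMSO wells and 100% = positive control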
CSC inhib = blocks cancer stem cells. cancer stem cell-like cells viability, luminescence. inhibition, % at 7.5 µM. 300,000 tested, 1.1% active. AID 2717; in the data active = inhibition above about 75%; tested in HMLE shEcad cells
Numbers without * were called inactive; x = no result shown; ! = repeats disagree. Only some compounds are listed: those with a hit (about 3% of all), similar ones and a draw of the others.

SMILES	IEC-6 cytotox	SKKanGAS inh	KLF5 inh	aSyn 5UTR inh	CSC inhib
Brc1ccc(-c2nnc3sc(CN4CCC5(CC4)OCCO5)cn23)cc1	3	0	-23	-12	16
O=c1c2ccccc2nc(COc2ccccc2)n1/N=C/c1cc([N+](=O)[O-])ccc1O	-6	76*	-11	38	75*
CC(C)(C)c1nnc(NS(=O)(=O)c2cc(Cl)ccc2Cl)s1	0	25	-27	-1	11
COc1ccc2cc3c(N)nn(C(=O)c4ccccc4Cl)c3nc2c1	14	8	-26	65*	17
Cc1nn(S(=O)(=O)c2ccc(F)cc2)c(C)c1S(=O)(=O)N1CCOCC1	2	-2	3	-2	10
C/C(=N/NC(=O)c1ccccn1)c1ccncc1	6	-1	-117	-116	14
Cc1ccc(S(=O)(=O)NCCc2ccncc2)cc1[N+](=O)[O-]	5	-3	-39	11	-10
O=C(/C=C/c1ccnc2ccccc12)c1cccs1	0	-10	-108	-80	86*
COc1ccc2c(=O)cc(CO)oc2c1	x	x	x	x	-14
Nc1nc(-c2ccccn2)nc(N)c1Cc1ccccc1F	6	79*	-41	-246	-13
COc1cccc(NC(=O)C/C(C)=N/NC(=O)c2ccccc2Cl)c1	5	4	-37	19	20
CC(=O)Nc1ccc(Cc2ccc3[nH]c(=O)cc(C)c3c2)cc1	12	-5	-9	0	2
CCC(C)n1c(NC(=O)c2ccccc2)c(C#N)c2nc3ccccc3nc21 (stereo not given)	2	69*	-20	35	49
COc1ccc2ncc(S(=O)(=O)c3ccccc3)c(N3CCC4(CC3)OCCO4)c2c1	1	-1	-20	44	x
CN(C)CCNC(=O)/C(=C/c1ccc(-c2ccc(Cl)cc2Cl)o1)NC(=O)c1ccccc1	7	1	-11	29	110*
O=C(Nc1ccccn1)c1ccc(-c2ccccc2)cc1	0	1	43	63*	7
Nc1nc2ccccc2n1/N=C/c1cccnc1	2	-2	0	-38	x
COC(=O)c1sc(-c2ccccc2)cc1NC(=O)C1CC1	-4	16	-3	33	15
CCCNC(=O)CCCN1C(=O)c2ccccc2Sc2ncccc21	8	-3	-43	-16	-3
COc1cc2c(cc1OC)C(c1ccc(Br)cc1)NCC2 (stereo not given)	x	-14	x	63*	-15
O=S(=O)(c1ccccc1)N1CCN=C1SCc1c(F)cccc1Cl	-6	64*	-11	8	-7
CCOC(=O)/C(=N/Nc1ccccc1)N1CCCc2ccccc21	-2	0	-14	10	5
COc1ccc(OC)c(-c2nnc3n2N=C(c2ccc(OC(F)F)c(OCC4CC4)c2)CS3)c1	x	x	x	x	76*
O=C(Cn1nnc(-c2ccccc2)n1)N/N=C/c1cccc([N+](=O)[O-])c1O	4	90*	-5	4	-1
CSc1ccc2c(c1)N(CCC1CCCCN1C)c1ccccc1S2 (stereo not given)	x	11	-10	110*	37
SMILES	IEC-6 cytotox	SKKanGAS inh	KLF5 inh	aSyn 5UTR inh	CSC inhib
COc1ccc(CC2=CC(=O)c3ccccc3C2=O)cc1	-1	66*	-55	-24	55
COc1ccc(NC(=O)NNC(=O)c2ccccc2-n2cccc2)cc1OC	2	-11	-24	5	-17
CCc1noc(C)c1C(=O)OCC(=O)NC(=O)c1ccccc1	2	50*	-28	-1	-4
Cc1cc(C)cc(C(=O)Nc2ccc(N3CCN(S(C)(=O)=O)CC3)cc2)c1	2	-4	-9	8	-8
Cc1cccc(N2CCN(C(=O)c3ccncc3)CC2)c1C	10	-3	17	14	49
Cc1ccccc1C(=O)Oc1cccc(Nc2ncnc3ccccc23)c1	8	75*	-25	-28	-10
c1ccc2c(c1)cnc1ccccc12	2	-5	-21	-22	17
COc1ccc(-c2cc(-c3nc4ccccn4c3NCc3ccccc3)ccc2OC)cc1	x	x	x	x	98*
COCCn1c(=S)[nH]c2sc3c(c2c1=O)CCC(C)C3 (stereo not given)	2	3	-5	-22	19
CCN(CC)S(=O)(=O)c1ccc(C(=O)Nc2nnc(COC)o2)cc1	-4	4	-35	7	-2
Cc1ccc(CNC(=O)c2nn(C)c(C)c2[N+](=O)[O-])cc1	-3	-11	0	14	6
CCOC(=O)C1CCN(C(=O)c2cc(COc3ccc(OC)c4ccccc34)on2)CC1	2	5	-50	-124	-11
COc1ccc(/C=C/C(=O)NC(=S)NNC(=O)c2cc(OC)c(OC)c(OC)c2)cc1	6	101*	-20	46	7
CC1CCC(=O)N(CCC#N)CC1 (stereo not given)	0	1	-21	2	-5
O=C1CC(=O)Nc2cc(S(=O)(=O)N3CCOc4ccc(Cl)cc43)ccc2N1	-1	-9	-13	4	x
O=C1/C(=C/c2ccccc2F)SC(=S)N1CC(=O)N1CCCCC1c1cccnc1 (stereo not given)	-4	2	-1	-6	26
C=C1[C@@H](O)[C@@H]2O[C@]3(CC[C@H](/C=C/[C@@H](C)[C@@H]4CC(C)=CC5(O[C@H](C[C@@](C)(O)C(=O)OC)CC[C@H]5O)O4)O3)CC[C@H]2O[C@@H]1[C@@H](O)C[C@H](C)[C@H]1OC2(CCCCO2)CC[C@H]1C (stereo not given in full)	x	x	x	x	77*
CCOc1cccc(-c2c(C(=O)N/N=C(\C)c3ccncc3)nnn2-c2nonc2N)c1	-2	-7	-25	25	-13
N#C/C(=C(/O)c1ccc2c(c1)OCO2)c1nc2cc(C(F)(F)F)ccc2s1	2	52*	-11	-29	79*
c1ccc(-c2cn(-c3ccccc3)c3[n+]2CCS3)cc1	-2	2	-8	-3	0
Cc1ccc(-c2c3c(nc4sc(C(N)=O)c(N)c24)CCC3)cc1	-6	2	6	-52	-8
CCc1ccc(-c2cn3nc(C)c(C)nc3n2)cc1	-3	42	-129	87*	-11
Cc1ccc(NC(=O)/C=C/c2ccc3c(c2)OCO3)nc1	1	-8	-87	-109	110*
CCCCCCCCCCOC(=O)Cn1c(COc2ccccc2OC)[n+](C)c2ccccc21	12	75*	25	81*	93*
COc1ccc(C(=O)NNC(=O)C2CCN(S(=O)(=O)c3ccc(C)cc3)CC2)cc1	2	-3	-9	10	-11
O=C(N/N=C/c1ccccc1)c1cc(-c2ccc3c(c2)OCO3)n[nH]1	-4	-6	-63	-17	30
CN(Cc1ccco1)c1ncnc2ccc(-c3ccc4c(ccn4C)c3)cc12	x	x	x	x	84*
S=c1nc[nH]c2c1ncn2C1CCCO1 (stereo not given)	78*	2	8	2	122*
O=C(NCc1cnn(-c2ccccc2)c1)C1CCC(=O)N(C2CC2)C1 (stereo not given)	1	2	-33	-20	-13

Screens from PubChem.
